Test results as given in PubChem BioAssay (NCI).
The panel holds about 83,000 compounds, 20% with a hit somewhere; the sample as a whole holds those more often.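 Assay: single dose, 48 h. Readout: percent growth (0 = no net growth; negative = cell death). Active: <10.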 The source made the active and inactive calls.

What follows are molecules tested on HS 578T breast (assay: NCI-60 one-dose screen, 48 h (100 = growth as untreated, 0 = no growth, -100 = all killed)). Conditions: 10 µM.
Method: Growth inhibition of the HS 578T human tumor cell line is measured as a screen for anti-cancer activity. Cells are grown in 96 well plates and exposed to the test compound for 48 hours. Compounds are tested at a single concentration, which is 10^-5 M for most compounds. The reported endpoint is percent growth (GI% or GIPRCNT), where numbers from 0 - 100% represent growth inhibition, and numbers from -100% - 0 represent cell death. For example, a value of 40 represents 60% growth inhibition. A value of 0 means no net growth occurred over the course of the experiment. A value of -40 indicates 40% of cells at the beginning of the experiment died by the end of the experiment. A value of -100 means all cells are dead at the end of the experiment.
NCI-60 Human Tumor Cell Lines Screen was performed using the standard one-dose NCI protocol, which is described in more detail at https://dtp.cancer.gov/discovery_development/nci-60/default.htm.
Compounds with GIPRCNT values below 10 were considered active. Activity score was based on GIPRCNT using the following formula: […]
Score is 0 for GIPRCNT values of 100 or above, 50 for GIPRCNT values of 0, and 100 for GIPRCNT values of -100.

Row | Structure (SMILES) | growth
1 | NN1C(=O)CSC1=S | 101% (inactive)
2 | N#Cc1c(-c2ccc(Cl)cc2)csc1NC(=O)Nc1cccc(C(F)(F)F)c1 | 47.9% (inactive)
3 | CCN1CCN(c2cc(C)nc(N(CCCNc3ccnc4cc(Cl)ccc34)Cc3cccs3)n2)CC1 | -22.4% (active)
4 | CNC(=O)c1cc(Oc2ccc3nc(NC(=O)Nc4ccc(Cl)c(C(F)(F)F)c4)sc3c2)ccn1 | -16.1% (active)
5 | COC(=O)[C@]12CC[C@@H](C)[C@H](C)[C@@H]1C1=CC[C@@H]3[C@@]4(C)C(c5cnco5)=C[C@@](C)(CO)C4=CC[C@@]3(C)[C@]1(C)CC2 | 72.8% (inactive)
6 | CC(C)=CCc1cc2c(cc1O)C1=C(C(=O)C3=C(NCCS3(=O)=O)C1=O)C(C=C(C)C)O2 (stereo not given) | 73.5% (inactive)
7 | CN(N)c1nc2sc3c(c2c(=O)[nH]1)CCCC3 | 94.6% (inactive)
8 | Cc1cc2c(-c3nc4ccccn4c3NC34CC5CC(CC(C5)C3)C4)c(O)c(O)cc2c(O)c1-c1c(C)cc2c(-c3nc4ccccn4c3NC34CC5CC(CC(C5)C3)C4)c(O)c(O)cc2c1O | 21.8% (inactive)
9 | Brc1ccc([I+]c2ccc(Br)cc2)cc1 | 69.7% (inactive)
10 | CC(=O)OC(C(=O)c1ccccc1)c1ccccc1 (stereo not given) | 125% (inactive)
11 | COC(=O)[C@]12CC[C@@H](C)[C@H](C)[C@@H]1C1=CC[C@@H]3[C@@]4(C)C(C#N)=CC(C)=C4CC[C@@]3(C)[C@]1(C)CC2 | 97.5% (inactive)
12 | Cc1oc2c(C(=O)N/N=C\c3ccc(O)cc3O)c[nH]c2c1C | 58.2% (inactive)
13 | COc1cc(C2CC(c3ccc(Cl)cc3)=NN2c2ccc(Cl)cc2)cc(OC)c1OC (stereo not given) | 84% (inactive)
14 | [2H]C1([2H])[C@H](C)O[C@H](C)C([2H])([2H])N1c1ccc(NC(=O)c2cccc(-c3ccc(OC(F)(F)F)cc3)c2C)cn1 | 88.2% (inactive)
15 | CC(=O)O[C@]1(C)C[C@H](O)[C@]2(O)C=CO[C@H](O[C@@H]3O[C@H](CO)[C@@H](O)[C@H](O)[C@H]3O)[C@@H]21 | 112% (inactive)
16 | COC(=O)[C@@H](OC)[C@@H]1Cc2cc3cc(OC4CC(OC5CC(O)C(O)C(C)O5)C(O)C(C)O4)c(C)c(O)c3c(O)c2C(=O)[C@H]1OC1CC(OC2CC(OC3CC(C)(O)C(O)C(C)O3)C(O)C(C)O2)C(O)C(C)O1 (stereo not given in full) | -10.5% (active)
17 | CC(C)[C@@H](C)/C=C/[C@@H](C)[C@H]1CCC2=C3C=CC4=CC(=O)CC[C@]4(C)[C@H]3CC[C@@]21C | 108% (inactive)
18 | O=C1CC(c2cccc(F)c2)c2c(n[nH]c2-c2ccc(Cl)cc2)N1 (stereo not given) | 91.2% (inactive)
19 | COc1cc2c(cc1OCCCCN1CCN(CC(=O)Nc3ccc(Cl)cc3C(=O)c3ccccc3Cl)CC1)N=CC1CCCN1C2=O (stereo not given) | -66.4% (active)
20 | CC(C)(C)c1ccc(Cn2cc(CSc3nc4ccccc4s3)nn2)cc1 | 93.7% (inactive)

Row | Structure (SMILES) | growth
21 | CC(=O)OCCC/C(=C\c1ccc2ccccc2c1)[N+](=O)[O-] | -40% (active)
22 | O=C(COc1ccc(/C=C2\Cc3ccc(Cl)cc3C2=O)cc1)Nc1nccs1 | 101% (inactive)
23 | O=C1CC(c2ccc(Cl)cc2)c2ncn(-c3cccc(Cl)c3)c2N1 (stereo not given) | 52.8% (inactive)
24 | O=C1/C(=C\c2cccc(OCCCCCOc3ccc(Cl)cc3)c2)N=C2SCCCN12 | 87% (inactive)
25 | CCNCCNc1cc(-c2ccc(Cl)c(Cl)c2)c(C#N)c2nc3ccccc3n12 | -45.7% (active)
26 | CCc1nc2cc(/C=C/C(=O)NO)ccc2c(=O)n1CCc1ccc(F)cc1 | 52.6% (inactive)
27 | Cc1ccc(-c2cc3c(SCC(=O)Nc4cc(C(F)(F)F)ccc4Cl)nccn3n2)cc1 | 87% (inactive)
28 | CC(C)=CCc1cc2c(cc1O)C1=C(C(=O)C3=C(C1=O)S(=O)(=O)CCN3)C(C=C(C)C)O2 (stereo not given) | 11.1% (inactive)
29 | COC(=O)[C@H](Cc1ccc(O)cc1)NC(=O)[C@@H](OC)[C@@H]1Cc2cc3cc(OC4CC(OC5CC(O)C(O)C(C)O5)C(O)C(C)O4)c(C)c(O)c3c(O)c2C(=O)[C@H]1OC1CC(OC2CC(OC3CC(C)(O)C(O)C(C)O3)C(O)C(C)O2)C(O)C(C)O1 (stereo not given in full) | -9.2% (active)
30 | COc1cc(NCCCN)c2ncccc2c1 | 92.2% (inactive)
31 | Nc1c(C(=O)c2ccccc2)sc2nc(-c3cccs3)ccc12 | 34.3% (inactive)
32 | CCCCN1CCCC[C@@H]1C(=O)N[C@H](C(=O)N(C)[C@H](CCc1nc(C(=O)N[C@@H](Cc2ccccc2)C[C@H](C)C(=O)OC)cs1)C(C)C)C(C)C | 90% (inactive)
33 | O=C(Nc1ccc(N=Nc2ccccc2)cc1)c1cccc2ccccc12 | 72.6% (inactive)
34 | CCOc1ccc(N=C(C)Nc2ccc(OCC)cc2)cc1 | 106% (inactive)
35 | O=c1nc2c(-c3nc4ccccc4s3)n[nH]n2c2sc3c(c12)CCCC3 | 94.3% (inactive)
36 | O=C1CSC(c2c(F)cccc2Cl)N1NC(=O)C(O)(c1ccccc1)c1ccccc1 (stereo not given) | 90.1% (inactive)
37 | CCCCCCCCCCCC[n+]1ccccc1 | 6.1% (active)
38 | CC(=O)Oc1ccccc1C(=O)N=C1[Se]CCN1C(=O)c1ccccc1OC(C)=O | -14.9% (active)
39 | Nc1ccc(S(=O)(=O)O)c2cc(S(=O)(=O)O)cc(O)c12 | 103% (inactive)
40 | O=C(CNc1nc(-c2ccc(Cl)cc2)cs1)Nc1ccc(-c2nc3ccccc3s2)cc1 | 91.3% (inactive)
